pCIP destab = compounds decreasing mouse p/CIP protein stability; AID 1984; decrease of EGFP signal, % at 10 µM; Q05BA5; F442A p/CIP-EGFP cells, EGFP fluorescence, 16 h; actives 0.01% (n = 290,000);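 active = EGFP signal decrease of at least 30% at 10 µM or well 3 SD below plate mean, unless failing retest; inactive = the rest, including hits failing retest or dose response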
GPR7 antag = blocks human GPR7 receptor signaling; P48145; GPR7-expressing cells, fluorescence antagonist assay; inhibition, % at 4.4 µM; actives 1.1% (n = 290,000); in the data active = inhibition above about 16%, passing the limit was not always enough;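 also: cells stimulated with the agonist NPW; 0% = agonist with vehicle and 100% = vehicle without agonist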
VLA-4 inh = inhibition in a human VLA-4 binding assay; VLA-4 expressing cells, ligand binding flow cytometry; inhibition, % (about 7 µM as worked out from the volumes in the protocol); actives 0.2% (n = 330,000); AID 2557; in the data active = inhibition above about 50%
GASC-1 inh = blocks human GASC-1 demethylase activity | AID 2099 | GST-JMJD2C(1-420) H3K9me3 demethylation, DELFIA europium | Q9H3R0 | actives 0.069% (n = 330,000) | inhibition, % at 2.35 µM;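 active = more than half of a compound's replicate wells show inhibition beyond 50%, single wells judged on their own value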;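 also: signal counts dimethyl H3K9 product captured on neutravidin plate; 0% = median of DMSO wells and 100% = 0.3 times that DMSO median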
Target sequence (Q9H3R0 1-420 limits assumed): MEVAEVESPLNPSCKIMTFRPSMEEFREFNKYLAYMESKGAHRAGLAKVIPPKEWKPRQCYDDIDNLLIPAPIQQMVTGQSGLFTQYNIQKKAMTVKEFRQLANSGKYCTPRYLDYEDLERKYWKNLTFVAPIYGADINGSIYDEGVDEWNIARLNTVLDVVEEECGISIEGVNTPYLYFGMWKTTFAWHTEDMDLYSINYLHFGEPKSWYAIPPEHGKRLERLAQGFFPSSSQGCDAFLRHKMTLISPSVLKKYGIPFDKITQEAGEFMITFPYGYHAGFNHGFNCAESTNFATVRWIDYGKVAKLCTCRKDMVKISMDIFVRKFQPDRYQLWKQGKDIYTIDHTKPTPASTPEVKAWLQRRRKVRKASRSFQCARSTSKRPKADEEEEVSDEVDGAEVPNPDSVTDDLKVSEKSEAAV
* = called active by the depositor; x = no result given. The list is not random: actives were taken first. Their share in the collection is about 1.2%.

SMILES | pCIP destab | GPR7 antag | VLA-4 inh | GASC-1 inh
C=CCNc1oc(-c2cccc(F)c2)nc1C#N | x | x | -3.1 | x
COc1ccccc1NC(=S)NCCc1c[nH]c2ccccc12 | -12.3 | -1.2 | -4.5 | -16.5
Cc1ccc(NC(=O)C2(c3ccccc3)CC2(Cl)Cl)cc1C (stereo not drawn) | -17.0 | -4.0 | 21.2 | -4.7
CC(C)CC(C(=O)N1CCc2ccccc2C1)N1C(=O)c2ccccc2C1=O (stereo not drawn) | -6.2 | 19.8* | 5.9 | -2.6
O=C1CC(c2ccco2)CC(O)=C1C=NCCN1CCNCC1 (stereo not drawn) | -8.4 | -10.6 | 11.2 | -4.8
O=C(O)COc1ccc(C(NC(=O)c2c(F)cccc2F)NC(=O)c2c(F)cccc2F)cc1 | -9.9 | -6.2 | -4.1 | -6.4
CCOc1ccccc1C(=O)N1CCN(c2cccc(Cl)c2)CC1 | -7.2 | 20.6* | 0.4 | -3.1
CCn1c(=N)n(CC(O)c2ccco2)c2ccccc21 (stereo not drawn) | -6.9 | 6.0 | 6.9 | 8.7
CC1=[N+](C)c2c(ccc3cccnc23)C1(C)C | -42.6 | 28.1* | x | x
CNCCCOc1ccc(C(C)(C)c2ccccc2)cc1 | -0.5 | 8.5 | x | -20.3
C[C@H](CO)N1C[C@H](C)[C@@H](CN(C)S(=O)(=O)c2cccs2)Oc2c(NC(=O)CCC(F)(F)F)cccc2C1=O | x | x | 0.4 | 52.1*
CCOC(=O)c1c(NC(=O)C2CCCO2)sc2c1CCC2 (stereo not drawn) | 28.2 | 19.4 | -4.4 | 52.4*
Cc1[nH]c2ccccc2c1C(=O)CN1C(=O)NC(C)(c2ccc(Cl)cc2Cl)C1=O (stereo not drawn) | -25.1 | 62.1* | 9.5 | -6.4
COc1ccc(NS(=O)(=O)c2cc(N/C(=N\S(=O)(=O)c3ccccc3)c3ccc(F)cc3)ccc2Cl)cc1 | -6.3 | 34.4* | 2.4 | -3.8
Fc1ccc(CNCc2ccccc2Cl)cc1 | -25.0 | 19.1* | 7.0 | -15.7
Cn1c(SCC(=O)N2CCCC2)nc2ccccc21 | -8.3 | 6.4 | 27.4 | 2.3
COc1ccc(S(=O)(=O)Nc2cccc3c2O[C@H](CN(C)Cc2ccc(-c4ccccc4)cc2)[C@@H](C)CN([C@H](C)CO)C3=O)cc1 | x | x | 8.3 | -3.6
OC(c1cc(C(F)(F)F)nc2c(Cl)cc(Cl)cc12)C1CCCCN1 (stereo not drawn) | 5.4 | 45.1* | 10.6 | 2.2
Nc1c(Cl)ncnc1NCc1cccnc1 | -1.6 | -15.4 | 6.3 | 54.6*
CC(=O)N1CCN(c2ccccc2NC(=O)COc2cc(C)ccc2C(C)C)CC1 | 1.3 | 20.8* | 0.2 | x
Cc1cccc(NC(=O)c2cc3ccccc3o2)c1 | -4.5 | 17.6* | -8.1 | 4.8
CC(C)(C)c1ccc(-c2cn(-c3ccc(Br)cc3)c3[n+]2CCCS3)cc1 | -28.8 | 55.6* | x | -14.2
CCOc1ccc(S(=O)(=O)NCc2ccncc2)cc1 | -4.9 | 20.8* | -16.4 | 3.8
COC(=O)N(NC(=O)C(O)(CCC(C)C)CCC(C)C)c1ccccc1 | 0.9 | 23.7* | 0.1 | 5.6
Cn1c(SCc2c(F)cccc2Cl)nc2ccccc2c1=O | x | x | 13.9 | -4.8
SMILES | pCIP destab | GPR7 antag | VLA-4 inh | GASC-1 inh
NS(=O)(=O)c1ccc(CCNC(=O)CSc2ccccc2)cc1 | 11.5 | 0.9 | -3.8 | 50.8*
CN(Cc1ccccc1)C(=O)c1cc(=O)[nH]c2ccccc12 | -8.0 | -9.1 | 6.7 | 1.4
Cc1noc(C)c1NC(=O)N(C)C[C@H]1Oc2ccc(NC(=O)Cn3cnnn3)cc2C(=O)N([C@H](C)CO)C[C@@H]1C | x | x | -8.3 | 66.5*
O=C(CCNC(=O)c1ccccc1)N/N=C/c1ccc([N+](=O)[O-])cc1 | -9.0 | 3.9 | 3.4 | 12.2
CCCCN(C)C(=O)CCCc1c[nH]c2ccccc12 | -10.9 | 19.4* | 10.4 | -1.4
O=C(CCCCCN1C(=O)c2ccccc2C1=O)Nc1ccc2c(c1)OCCO2 | -9.7 | -9.3 | 7.5 | -7.1
CC(O)CNc1nc2ccccc2n1CC(=O)NC12CC3CC(CC(C3)C1)C2 (stereo not drawn) | 7.6 | 4.4 | 1.9 | 51.4*
Cc1ccc(C(=O)NC(=C(Cl)Cl)S(=O)(=O)c2ccc(C)cc2)cc1 | -2.4 | -11.4 | 4.3 | 7.1
CC(C)CCOC(=O)C[N+](C)(C)CCOC1CC2CCC1(C)C2(C)C (stereo not drawn) | 2.4 | 18.5* | -1.6 | 8.4

From PubChem BioAssay
